# Rows were chosen to be rich in hits. Some 2.4% of all compounds tested hit in one or more screens of this group.
# SENP6 block: SENP6 protease inhibition; Recombinant SENP6 catalytic domain, aminoluciferin luminescence; inhibition, % at 10 µM; hit rate 1.8% among 330,000;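 active means inhibition above about 50% at the single tested dose, limit read from the data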;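 further: plate controls were DMSO wells with enzyme for no effect and DMSO wells lacking enzyme for full effect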
# Target sequence (Q9GZR1 628-1112 limits assumed): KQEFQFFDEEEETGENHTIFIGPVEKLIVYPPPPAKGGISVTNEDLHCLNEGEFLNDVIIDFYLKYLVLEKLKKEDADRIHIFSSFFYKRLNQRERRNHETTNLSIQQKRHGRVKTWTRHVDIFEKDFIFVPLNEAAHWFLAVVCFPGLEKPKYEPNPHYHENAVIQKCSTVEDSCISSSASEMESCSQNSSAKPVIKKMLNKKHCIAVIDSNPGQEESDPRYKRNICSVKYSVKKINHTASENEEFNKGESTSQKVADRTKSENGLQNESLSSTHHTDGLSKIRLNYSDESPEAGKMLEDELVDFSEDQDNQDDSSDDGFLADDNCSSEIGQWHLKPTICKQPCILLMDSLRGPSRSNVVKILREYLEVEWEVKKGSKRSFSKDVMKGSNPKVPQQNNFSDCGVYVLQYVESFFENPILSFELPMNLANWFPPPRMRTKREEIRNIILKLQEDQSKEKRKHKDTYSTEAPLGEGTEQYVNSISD
# SENP8 block-1: SENP8 (human) protease inhibition; Q96LD8; inhibition, % at 20 µM; AID 602440; hit rate 0.64% among 360,000; recombinant SENP8, Nedd8 substrate fluorescence; in the data active means inhibition mostly above about 40%, no sharp cut-off; inactive means mostly below about 27%
# SENP7 inh: blocks the human protease SENP7; recombinant SENP7, Z-RLRGG-aminoluciferin luminescence, 40 min; Q9BQF6; hit rate 1.5% among 330,000; inhibition, % at 5 µM; AID 434973;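 active means inhibition above about 50% at the single test dose, limit read from the data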;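 further: plate controls were DMSO with enzyme for no effect and no enzyme buffer wells for full effect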
# Platelet DG rel: platelet dense granule release activity. human platelet-rich plasma, SFLLRN dense granule ATP release, luminescence. inhibition, %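 (compounds screened at 7.5 µM in platelet-rich plasma)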. hit rate 0.22% among 300,000;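 active means mean replicate score, as percent of positive control, at or above 50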
# SENP8 block-2: inhibitors of human SENP8 protease. purified SENP8, Z-RLRGG-aminoluciferin cleavage, luminescence. inhibition, % at 10 µM. hit rate 1.2% among 330,000. Q96LD8; in the data active means inhibition above about 50%
# SENP8 conf-1: human SENP8 inhibition, confirmed; AID 488912; Recombinant SENP8, Z-RLRGG-aminoluciferin luminescence, 60 min; shares compounds with SENP7 inh; hit rate 40% among 6,200; inhibition, % at 12.5 µM;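 active means mean inhibition across replicates above about 50%, limit read from the data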
# SENP6 confirm: human SENP6 inhibition, confirmed. shares compounds with SENP7 inh. recombinant SENP6, Z-RLRGG-aminoluciferin luminescence. inhibition, % at 12.5 µM. hit rate 58% among 6,200
# SENP7 conf: human SENP7 inhibition, confirmed; inhibition, % at 12.5 µM; recombinant SENP7, Z-RLRGG-aminoluciferin luminescence, 40 min; shares compounds with SENP7 inh; hit rate 69% among 6,200; AID 488917
# Casp3 select: selectivity test for SENP inhibitors: human caspase-3 inhibition | hit rate 60% among 6,200 | purified caspase-3, Z-DEVD-aminoluciferin luminescence, 60 min | inhibition, % at 12.5 µM | shares compounds with SENP7 inh;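 active means mean inhibition above about 50%, limit read from the data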;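 further: plate controls were enzyme with DMSO for no effect and wells without caspase-3 for full effect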
# SENP luc ctr: counter-screen for SENP inhibitors: luminescence interference; shares compounds with SENP7 inh; hit rate 39% among 6,200; Pre-incubated SENP8/Z-RLRGG-aminoluciferin, luciferase luminescence interference; inhibition, % at 12.5 µM;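 active means mean inhibition above about 50% when retested at one dose, limit read from the data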;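 further: plate controls were DMSO wells with completed reaction for no effect and substrate without enzyme for full effect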
# SENP8 conf-2: confirmation of human SENP8 protease inhibitors | shares compounds with SENP8 block-1 | purified SENP8, Nedd8-AMC/pro-Nedd8 cleavage fluorescence, 30 min | inhibition, % at 25 µM | hit rate 15% among 1,400 | AID 624319; in the data active means inhibition mostly above about 39%, no sharp cut-off; inactive means mostly below about 34%
# * hit, by the source's call; / = not tested or not shown.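 How the source made its calls, unless noted: active means mean inhibition above about 50% in the one-dose retest (limit read from the data); inactive means the rest.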
SMILES,SENP6 block,SENP8 block-1,SENP7 inh,Platelet DG rel,SENP8 block-2,SENP8 conf-1,SENP6 confirm,SENP7 conf,Casp3 select,SENP luc ctr,SENP8 conf-2
COc1cc(-c2cc(=O)c3c(O)cc(O)cc3o2)ccc1O,41,56*,32,-3,24,/,/,/,/,/,16
O=C1CSC(c2ccccc2Cl)N1 (centres undefined),-29,16,-5,-5,-3,/,/,/,/,/,/
O=Cc1ccc(OCC(=O)Nc2ccccc2C(F)(F)F)cc1,-8,26,-2,0,-1,/,/,/,/,/,/
COc1ccc(Nc2ccc(OC)cc2)cc1,54*,96*,11,4,24,-6,-10,7,10,11,14
O=C(Cn1nc(-c2ccccc2)c2ccccc2c1=O)NCCO,-7,10,-1,-2,5,/,/,/,/,/,/
O=C(c1cc2ccccc2s1)N1CCOCC1,-1,26,0,-8,4,/,/,/,/,/,/
COC/C=C/C1=CC2=CC(=O)C(C)(OC(=O)c3cnc4ccccc4n3)C(=O)C2=CN1c1ccccc1 (centres undefined),3,/,1,1,64*,12,11,6,4,0,/
CCOC(=O)C1CCCN(C(=O)c2cccc([N+](=O)[O-])c2C)C1 (centres undefined),-7,16,8,8,-5,/,/,/,/,/,/
NS(=O)(=O)c1ccc(CCNC(=O)COC(=O)c2ccc([N+](=O)[O-])o2)cc1,16,47*,7,/,14,/,/,/,/,/,89*
CCc1cc(C(=O)N2CCCC(C(=O)c3cccc4ccccc34)C2)n(C)n1 (centres undefined),6,1,4,-2,4,/,/,/,/,/,/
CC(=O)OCCNc1cc(SCc2ccco2)c2nonc2c1[N+](=O)[O-],/,76*,/,7,/,/,/,/,/,/,10
O=C1c2ccccc2-c2nc3ccccc3nc21,51*,47*,38,9,17,37,53*,49,64*,16,89*
Oc1ccc(C=NNc2nc3ccccc3s2)c(O)c1,/,-196,/,/,/,/,/,/,/,/,/
COc1ccccc1N1C(=O)c2cccc3cccc(c23)C1=O,-27,13,8,5,-6,/,/,/,/,/,/
Cc1c(Cl)cccc1N=Cc1ccc([N+](=O)[O-])s1,51*,68*,35,0,55*,8,17,12,0,-1,21
CCOC(=O)c1c(S(=O)(=O)NCC(=O)Nc2cccc(C)c2)c(C)n(C)c1C,1,9,3,-4,-6,/,/,/,/,/,/
CC(=O)Nc1cccc(-c2nc3ccccc3[nH]2)c1,12,-29,9,2,1,/,/,/,/,/,/
Cc1[nH][nH]c(=O)c1N=Nc1ccc(S(N)(=O)=O)cc1,0,12,12,9,-11,/,/,/,/,/,/
O=c1cc(-c2ccccc2)[nH]n1-c1nc2ccccc2[nH]1,65*,-264,11,3,24,35,52*,85*,78*,49,/
COCCNc1cc(C)nc2cc(-c3ccc(C)cc3)nn12,-6,-411,-1,-7,-4,/,/,/,/,/,/
O=C(O)c1cccc2c1C(=O)c1ccccc1-2,-9,13,0,-4,1,/,/,/,/,/,/
CC(=O)OCCCNc1cc(Sc2nc3ccccc3s2)c2nonc2c1[N+](=O)[O-],84*,60*,81*,-1,92*,/,/,/,/,/,35
CCCCOCCCNC(=O)C[C@@H]1C[C@@]2(C(=O)OC)CCCCC=C2N(Cc2ccccc2)C1=O,/,18,/,/,/,/,/,/,/,/,/
Cc1ccc(-c2csc(NC(=O)c3ccc(F)cc3)c2C(=O)O)cc1,94*,-24,58*,9,90*,-2,91*,90*,89*,68*,/
Nc1ncccc1OCc1ccc(Cl)c(Cl)c1,75*,31,81*,-3,70*,79*,79*,94*,75*,81*,/
SMILES,SENP6 block,SENP8 block-1,SENP7 inh,Platelet DG rel,SENP8 block-2,SENP8 conf-1,SENP6 confirm,SENP7 conf,Casp3 select,SENP luc ctr,SENP8 conf-2
O=C(Nc1ccc([N+](=O)[O-])cc1)N1CCCCC1,-8,28,4,0,-2,/,/,/,/,/,/
COc1ccc(NC(=O)CN(C)C(=O)CSCC(=O)Nc2ccc(C)cc2)cc1,-8,53*,-19,-16,-14,/,/,/,/,/,8
O=C(NNc1cc(N2CCCC2)nc(N2CCCC2)n1)c1ccc([N+](=O)[O-])cc1,91*,77*,92*,-8,75*,18,61*,22,-1,-2,75*
COc1ccc(N(C)S(=O)(=O)c2ccc(Cl)c(C(=O)NCC(C)(C)N3CCOCC3)c2)cc1,-21,-1,-7,/,-11,/,/,/,/,/,/
COc1ccc(CNC(=O)CN(Cc2ccc(OC)cc2)C(=O)CCC(=O)Nc2nccs2)cc1,-24,0,2,-22,0,/,/,/,/,/,/
c1ccc(-c2nnc(-c3ccncc3)o2)cc1,6,39,-6,-7,-2,/,/,/,/,/,/
Cc1cc2nc(N)sc2cc1C,47,19,70*,24,65*,75*,74*,92*,84*,73*,/
N#CC1=C2SCN(Cc3ccccc3)CN2C(=O)CC1c1cccs1 (centres undefined),74*,69*,40,-5,71*,-26,5,-3,-5,-4,9
CC1(C(=O)NS(=O)(=O)C2CC2)CCN(C(=O)c2c(F)cccc2F)C1 (centres undefined),/,19,/,/,/,/,/,/,/,/,/
O=C(Nc1ccc(N2CCCCC2)cc1)c1ccc([N+](=O)[O-])o1,87*,38*,93*,24,74*,10,90*,100*,85*,20,17
O=C(Cc1ccccc1)c1nc2ccccc2s1,69*,48*,39,2,54*,0,64*,87*,62*,43,67*
CCCNC(=O)CN(C)C(=O)c1n[nH]c2ccccc12,-9,43*,5,-1,1,/,/,/,/,/,15
CCN(CC(=O)Nc1cccc(OC)c1)C(=O)c1cnc(Cl)c(Cl)c1,15,7,-6,2,-10,/,/,/,/,/,/
Cc1ccc(/C=N/NC(=O)c2cc(C)oc2C)cc1,84*,41*,86*,7,74*,25,74*,95*,90*,82*,-2
